# Measured values reported in ChEMBL document CHEMBL3988442, “University of Dundee, Small-Polar-MMV Screening Library” (2021).
# For some assays here: Potency and affinity values are given separately.
# Experiments:
# Design in all cases: scale not given: direction of the effect not stated beside the values
# [1] = molecular target: Protein translocase subunit SecA (Escherichia coli (strain K12)) (UniProt P10408); assay: Assay to Identify E. coli SecA ATPase Inhibitors; type: functional; conditions: 30 µM
# Chain of Protein translocase subunit SecA (Escherichia coli (strain K12)) (P10408 whole entry): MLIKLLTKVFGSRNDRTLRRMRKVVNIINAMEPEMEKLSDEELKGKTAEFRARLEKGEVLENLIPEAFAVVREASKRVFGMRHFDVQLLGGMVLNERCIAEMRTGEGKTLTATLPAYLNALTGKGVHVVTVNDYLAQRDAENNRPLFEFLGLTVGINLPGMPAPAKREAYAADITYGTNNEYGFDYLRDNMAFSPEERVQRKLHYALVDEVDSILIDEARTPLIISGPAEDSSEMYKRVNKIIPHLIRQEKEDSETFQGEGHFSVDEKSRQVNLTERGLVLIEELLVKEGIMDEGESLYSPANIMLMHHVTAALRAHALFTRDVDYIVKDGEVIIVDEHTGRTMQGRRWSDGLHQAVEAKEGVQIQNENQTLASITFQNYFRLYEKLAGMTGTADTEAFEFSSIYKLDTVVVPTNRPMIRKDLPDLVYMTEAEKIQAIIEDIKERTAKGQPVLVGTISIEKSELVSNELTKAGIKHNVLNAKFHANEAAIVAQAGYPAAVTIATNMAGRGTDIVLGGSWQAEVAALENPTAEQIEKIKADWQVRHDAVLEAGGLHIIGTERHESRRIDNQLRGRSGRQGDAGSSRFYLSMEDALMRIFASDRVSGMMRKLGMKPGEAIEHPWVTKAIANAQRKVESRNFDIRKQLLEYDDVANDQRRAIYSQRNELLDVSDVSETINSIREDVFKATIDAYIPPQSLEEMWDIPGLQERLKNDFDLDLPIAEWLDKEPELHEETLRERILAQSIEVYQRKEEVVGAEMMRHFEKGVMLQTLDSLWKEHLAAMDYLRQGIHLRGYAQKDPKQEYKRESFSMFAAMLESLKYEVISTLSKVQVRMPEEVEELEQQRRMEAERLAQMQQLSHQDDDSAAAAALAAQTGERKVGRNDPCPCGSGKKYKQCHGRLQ
# [2] = molecular target: T1, Ubiquitin-activating enzyme e1, putative (Leishmania donovani (strain BPK282A1)) (UniProt E9BSI1); assay: Leishmania donovani Ubiquitin Activating Enzyme (LdE1); type: functional; conditions: 30 µM
# T1 sequence (whole entry): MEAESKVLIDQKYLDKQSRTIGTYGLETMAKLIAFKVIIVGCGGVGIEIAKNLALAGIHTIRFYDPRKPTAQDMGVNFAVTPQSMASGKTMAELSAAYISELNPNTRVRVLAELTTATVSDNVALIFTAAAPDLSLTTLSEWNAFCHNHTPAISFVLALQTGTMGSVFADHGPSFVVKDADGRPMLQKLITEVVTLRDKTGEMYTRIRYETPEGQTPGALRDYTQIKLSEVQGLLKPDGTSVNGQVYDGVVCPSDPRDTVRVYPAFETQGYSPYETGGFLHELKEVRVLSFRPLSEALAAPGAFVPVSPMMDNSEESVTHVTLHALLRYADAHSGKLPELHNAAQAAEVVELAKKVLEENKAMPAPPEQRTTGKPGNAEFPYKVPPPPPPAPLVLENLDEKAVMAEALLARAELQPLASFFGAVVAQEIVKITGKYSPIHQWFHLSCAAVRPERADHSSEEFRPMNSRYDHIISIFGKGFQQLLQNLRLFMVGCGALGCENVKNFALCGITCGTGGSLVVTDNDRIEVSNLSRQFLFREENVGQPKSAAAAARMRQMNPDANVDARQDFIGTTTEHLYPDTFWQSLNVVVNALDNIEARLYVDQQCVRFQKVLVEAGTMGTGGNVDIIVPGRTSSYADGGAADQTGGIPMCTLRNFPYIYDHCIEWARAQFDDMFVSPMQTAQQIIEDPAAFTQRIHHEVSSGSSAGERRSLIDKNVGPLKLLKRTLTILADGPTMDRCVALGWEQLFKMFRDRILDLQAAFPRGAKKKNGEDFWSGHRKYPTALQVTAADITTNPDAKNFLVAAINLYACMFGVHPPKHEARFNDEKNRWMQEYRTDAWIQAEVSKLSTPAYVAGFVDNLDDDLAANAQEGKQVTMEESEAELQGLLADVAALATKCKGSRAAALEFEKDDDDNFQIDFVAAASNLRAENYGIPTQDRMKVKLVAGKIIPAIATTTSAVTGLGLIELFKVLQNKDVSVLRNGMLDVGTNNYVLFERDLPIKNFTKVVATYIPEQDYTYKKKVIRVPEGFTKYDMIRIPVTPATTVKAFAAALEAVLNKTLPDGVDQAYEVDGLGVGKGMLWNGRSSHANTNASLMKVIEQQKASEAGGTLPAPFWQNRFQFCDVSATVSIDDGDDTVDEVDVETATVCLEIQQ
# [3] = molecular target: Sialic acid-binding Ig-like lectin 9 (Homo sapiens) (UniProt Q9Y336); assay: Hs-Siglec9 ALPHAscreen SOP 20170721; conditions: 10 µM
# Chain of Sialic acid-binding Ig-like lectin 9 (Homo sapiens) (Q9Y336 whole entry): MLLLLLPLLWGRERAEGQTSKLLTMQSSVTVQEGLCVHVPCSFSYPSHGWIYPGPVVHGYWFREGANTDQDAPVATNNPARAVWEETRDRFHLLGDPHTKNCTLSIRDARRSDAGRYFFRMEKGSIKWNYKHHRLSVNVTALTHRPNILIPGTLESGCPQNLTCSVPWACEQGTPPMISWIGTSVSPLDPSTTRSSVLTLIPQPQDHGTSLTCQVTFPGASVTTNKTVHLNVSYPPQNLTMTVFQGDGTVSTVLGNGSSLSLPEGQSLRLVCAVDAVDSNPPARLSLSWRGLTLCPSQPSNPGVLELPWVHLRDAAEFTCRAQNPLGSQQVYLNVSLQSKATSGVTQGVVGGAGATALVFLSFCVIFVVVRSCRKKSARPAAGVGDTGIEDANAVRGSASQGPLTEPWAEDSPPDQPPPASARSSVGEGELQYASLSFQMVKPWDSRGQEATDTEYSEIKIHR
# Trypanosoma cruzi = assay: Trypanosoma cruzi phosphomannomutase and mannose-1-phosphate guanylyltransferase assay; type: functional; conditions: 10 µM
# [4] = molecular target: T2, Arginase-2, mitochondrial (Homo sapiens) (UniProt P78540); assay: in vitro enzyme assay to detect the production of urea directly proportional to the activity of Arginase II; type: functional; conditions: 33.3 µM; note: in the data most compounds retested in dose-response had high values
# T2 sequence (whole entry): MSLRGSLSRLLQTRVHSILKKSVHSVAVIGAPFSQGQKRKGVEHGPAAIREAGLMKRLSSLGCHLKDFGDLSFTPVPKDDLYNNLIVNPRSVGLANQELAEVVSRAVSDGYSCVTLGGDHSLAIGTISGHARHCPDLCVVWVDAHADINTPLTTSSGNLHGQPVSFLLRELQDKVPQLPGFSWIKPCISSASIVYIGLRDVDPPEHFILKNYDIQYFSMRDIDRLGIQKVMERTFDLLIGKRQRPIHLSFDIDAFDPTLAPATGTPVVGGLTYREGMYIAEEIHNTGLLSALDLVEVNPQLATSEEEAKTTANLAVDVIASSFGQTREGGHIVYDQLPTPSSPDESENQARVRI
# [5] = molecular target: T3, Proteasome subunit beta (Trypanosoma cruzi) (UniProt O96673); assay: Trypanosoma cruzi proteasome chymotrypsin-like activity (TcProtChymo) assay.; note: in the data most compounds retested in dose-response had high values; type: functional; conditions: 9.37 µM
# T3 sequence (whole entry): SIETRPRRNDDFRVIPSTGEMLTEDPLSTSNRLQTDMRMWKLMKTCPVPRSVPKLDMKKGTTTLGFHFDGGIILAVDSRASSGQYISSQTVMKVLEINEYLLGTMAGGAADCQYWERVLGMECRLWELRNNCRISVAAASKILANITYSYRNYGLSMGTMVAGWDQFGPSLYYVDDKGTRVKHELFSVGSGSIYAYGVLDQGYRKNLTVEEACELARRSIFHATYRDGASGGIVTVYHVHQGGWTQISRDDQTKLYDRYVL
# Homo sapiens = species: Homo sapiens; assay: To identify inhibition of the IFN signalling (Jak-Stat) pathway via expression of an eGFP reporter gene under the control of an IFN-stimulated response element (ISRE) containing MxA promoter.; type: functional; conditions: 30 µM
# [6] = molecular target: T4, Tyrosyl-tRNA synthetase, putative (Trypanosoma cruzi (strain CL Brener)) (UniProt Q4DSP6); assay: Trypanosoma cruzi tyrosyl tRNA synthetase (TcYRS) _High Tyrosine SOP; type: functional; conditions: 30 µM; note: in the data most compounds retested in dose-response had high values
# T4 sequence (whole entry): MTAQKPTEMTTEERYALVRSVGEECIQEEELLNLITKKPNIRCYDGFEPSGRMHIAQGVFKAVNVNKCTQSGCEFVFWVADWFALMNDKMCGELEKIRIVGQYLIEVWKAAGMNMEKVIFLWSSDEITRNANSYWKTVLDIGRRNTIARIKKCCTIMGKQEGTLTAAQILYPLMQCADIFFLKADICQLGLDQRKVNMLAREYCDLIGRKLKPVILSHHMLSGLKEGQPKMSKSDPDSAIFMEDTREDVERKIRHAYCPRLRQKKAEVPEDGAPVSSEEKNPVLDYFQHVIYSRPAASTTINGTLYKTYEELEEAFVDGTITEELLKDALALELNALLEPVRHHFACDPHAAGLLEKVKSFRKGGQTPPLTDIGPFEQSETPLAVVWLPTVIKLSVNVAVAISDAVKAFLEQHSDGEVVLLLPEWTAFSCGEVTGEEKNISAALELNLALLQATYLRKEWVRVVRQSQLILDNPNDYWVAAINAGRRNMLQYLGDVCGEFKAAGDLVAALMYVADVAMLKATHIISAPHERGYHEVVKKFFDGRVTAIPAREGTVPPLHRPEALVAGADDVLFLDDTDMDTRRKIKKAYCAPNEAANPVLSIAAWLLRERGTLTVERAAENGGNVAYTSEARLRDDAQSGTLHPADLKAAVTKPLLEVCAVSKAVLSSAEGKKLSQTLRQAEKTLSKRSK
# [7] = molecular target: T4, Tyrosyl-tRNA synthetase, putative (Trypanosoma cruzi (strain CL Brener)); assay: Trypanosoma cruzi tyrosyl tRNA synthetase (TcYRS) SOP; type: functional; conditions: 30 µM
# [8] = molecular target: Chromo domain-containing protein 1 (Saccharomyces cerevisiae (strain ATCC 204508 / S288c) (Baker's yeast)) (UniProt P32657); assay: ScCHD-1 Enzyme Inhibition Assay; type: functional; conditions: 30 µM; note: in the data most compounds retested in dose-response had high values
# Chain of Chromo domain-containing protein 1 (Saccharomyces cerevisiae (strain ATCC 204508 / S288c) (Baker's yeast)) (P32657 whole entry, the tested form may be a part): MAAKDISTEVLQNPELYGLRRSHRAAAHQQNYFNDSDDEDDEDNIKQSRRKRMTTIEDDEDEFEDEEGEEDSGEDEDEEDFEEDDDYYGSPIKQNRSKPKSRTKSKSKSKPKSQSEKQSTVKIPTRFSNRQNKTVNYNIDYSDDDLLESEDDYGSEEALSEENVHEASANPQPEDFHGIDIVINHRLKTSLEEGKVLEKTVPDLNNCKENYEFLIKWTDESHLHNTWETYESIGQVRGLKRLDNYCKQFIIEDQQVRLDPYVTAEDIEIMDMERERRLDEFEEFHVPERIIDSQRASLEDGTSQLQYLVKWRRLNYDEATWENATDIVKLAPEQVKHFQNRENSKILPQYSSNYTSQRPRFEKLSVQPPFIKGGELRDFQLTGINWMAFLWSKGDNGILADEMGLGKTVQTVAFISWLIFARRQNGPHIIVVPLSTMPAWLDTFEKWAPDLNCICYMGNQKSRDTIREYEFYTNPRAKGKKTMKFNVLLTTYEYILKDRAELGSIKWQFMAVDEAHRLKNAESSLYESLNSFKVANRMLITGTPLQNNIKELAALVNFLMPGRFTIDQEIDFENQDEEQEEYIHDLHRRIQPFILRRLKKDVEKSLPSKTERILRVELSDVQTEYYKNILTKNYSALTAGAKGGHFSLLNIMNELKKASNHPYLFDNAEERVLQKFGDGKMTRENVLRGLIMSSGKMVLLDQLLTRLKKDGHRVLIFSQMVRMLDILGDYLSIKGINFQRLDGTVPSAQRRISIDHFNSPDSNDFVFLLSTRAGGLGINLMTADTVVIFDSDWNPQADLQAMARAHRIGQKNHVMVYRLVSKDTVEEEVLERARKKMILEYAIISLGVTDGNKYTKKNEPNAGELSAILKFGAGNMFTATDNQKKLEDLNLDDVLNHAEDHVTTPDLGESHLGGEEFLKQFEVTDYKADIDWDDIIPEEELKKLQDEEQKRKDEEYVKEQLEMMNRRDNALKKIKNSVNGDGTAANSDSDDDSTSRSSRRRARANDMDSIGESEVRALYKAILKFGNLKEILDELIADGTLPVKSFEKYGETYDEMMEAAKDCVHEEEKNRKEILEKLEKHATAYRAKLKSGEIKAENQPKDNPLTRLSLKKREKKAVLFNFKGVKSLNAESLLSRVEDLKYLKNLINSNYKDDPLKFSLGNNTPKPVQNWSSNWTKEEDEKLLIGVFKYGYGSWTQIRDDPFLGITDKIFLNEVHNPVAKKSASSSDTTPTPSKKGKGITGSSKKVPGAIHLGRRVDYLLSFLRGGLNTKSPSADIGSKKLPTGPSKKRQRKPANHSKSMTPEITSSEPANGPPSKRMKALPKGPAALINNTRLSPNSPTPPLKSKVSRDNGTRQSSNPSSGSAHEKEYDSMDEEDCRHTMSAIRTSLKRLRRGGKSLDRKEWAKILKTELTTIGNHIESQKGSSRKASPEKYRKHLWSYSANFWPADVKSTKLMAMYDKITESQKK
Compound,Percent Effect [1],Percent Effect [2],Percent Effect [3],Percent Effect (Trypanosoma cruzi),Percent Effect [4],Percent Effect [5],Percent Effect (Homo sapiens),Percent Effect [6],Percent Effect [7],Percent Effect [8]
CC(NC(=O)NCCCn1cncn1)c1ccccc1Cl (stereo not given),0.672%,10.7%,-2.84%,-7.63%,3.99%,7.72%,13.4%,3.68%,12.8%,-11%
O=C(Cn1cccnc1=O)NCCc1ccc2c(c1)OCCO2,-2.08%,16%,-6.16%,-5.22%,1.77%,18.9%,9.16%,1.58%,7.69%,-8.6%
c1ccc(CN2CCOCC3(CCN(C4CCOCC4)C3)C2)cc1 (stereo not given),-5.53%,6.49%,-8.07%,-4.58%,-3.24%,22.9%,8.96%,3.68%,10.3%,-0.0594%
CCOC(=O)CNC(=O)c1cccnc1Oc1ccc(Cl)cc1,3.19%,1.3%,56.3%,0.375%,6.85%,11.6%,25.5%,3.87%,0%,-12.4%
CCc1nc(C2CCCN2C(=O)c2nccnc2N)no1 (stereo not given),-2.75%,-5.13%,-2.27%,8.92%,0.82%,-4.69%,-2.29%,-2.39%,6.02%,-1.91%
COCC(=O)N1CCC(c2cc(C(F)(F)F)n3ccnc3n2)CC1,-4.74%,17.3%,7.36%,3.75%,0.885%,9.85%,5.45%,3.17%,15%,-24.5%
CC(C)NC(=O)N1C[C@H]2C[C@H](C(=O)NCc3ccccc3)[C@@H](C1)O2,-5.17%,-103%,-0.747%,-5.16%,-5.67%,8.74%,8.32%,3.68%,7.69%,3.3%
Cc1cnc(C(=O)N2C[C@@H]3CN(CC4CCCC4)CCO[C@@H]3C2)cn1,-3.12%,11.7%,4.74%,0.682%,-3.24%,9.97%,11%,5.79%,10.3%,-2.15%
CS(=O)(=O)NCc1cc2n(n1)CCCN(Cc1cccc(C#N)c1)C2,-4.38%,8.11%,22.8%,7.47%,10.8%,13%,18.6%,7.98%,19.5%,88%
CC(C)(C)n1ncc2c1NC(=O)CC2c1ccccc1 (stereo not given),-4.86%,5.41%,5.59%,2.23%,-3.15%,13.2%,12.2%,3.72%,14.6%,96%
CC(C)c1noc(CCCC(=O)NC2CCS(=O)(=O)C2)n1 (stereo not given),-0.362%,13.3%,-4.53%,2.01%,-7.98%,12.6%,8.49%,5.79%,15.4%,-11%
CCn1cnnc1CNC(=O)N1CCOCC1,-3.29%,0%,6.4%,-3.41%,2.66%,2.97%,-3.83%,2.63%,0%,-2.64%
O=C(c1cnccn1)N1CCCC2(COCCN(CC3CC3)C2)C1 (stereo not given),-3.64%,-1.3%,-5.88%,-2.43%,-0.81%,7.15%,-2.31%,-0.526%,5.13%,-0.986%
COc1cc(S(=O)(=O)N2CCCc3ccccc32)cc(C(=O)O)c1OC,-5.67%,0%,10.6%,-0.201%,-3.99%,7.38%,9.13%,0.526%,7.69%,-5.31%
NC(=O)Cn1cc(NC(=O)N2CCCC2)cn1,1.14%,12.8%,-7.88%,-0.469%,8.61%,11.7%,19.1%,5.26%,18.1%,-4.77%
Cc1ccccc1N1CCN(C(=O)c2ccc[nH]2)C(C)C1 (stereo not given),-7.84%,2.7%,33.4%,5.92%,-2.45%,9.25%,27.5%,1.6%,9.76%,-1.74%
O=C(NCc1ccccc1)[C@H]1C[C@@H]2CN(S(=O)(=O)C3CC3)C[C@H]1O2,-3.6%,1.3%,-4.1%,-3.99%,-1.22%,14.4%,14.4%,3.68%,7.69%,1.77%
Cc1cccc(C(=O)N2C[C@@H](OCc3cccnc3)[C@H]3OCCC[C@@H]32)n1,-3.43%,11.7%,-6.23%,4.77%,-4.45%,21.6%,5.3%,8.95%,7.69%,112%
Cn1cnc2c1CCN(Cc1ccc(C(=O)N3CCCC3)cc1)C2,-2.26%,15.4%,-9.12%,1.97%,4.51%,11%,9.66%,3.35%,20.5%,-0.499%
CCC1=N[C@@]2(CC[C@@H]3CN(C(=O)NCc4ccccc4)C[C@@H]32)C(=O)N1,-4.85%,3.9%,-3.04%,1.66%,-4.86%,4.33%,-16.6%,5.79%,5.13%,-0.556%
Cc1nc(COC[C@@H]2CCC[C@@]23CNCCO3)cs1,-4.17%,6.49%,-6%,-4.19%,4.05%,13%,8.21%,6.84%,2.56%,-5.3%
CN1CCCN(c2nccc(-c3c[nH]nc3C3CCCCC3)n2)CC1,2.25%,8%,-4.76%,-6.22%,1.33%,24%,23%,0.526%,2.56%,-14.2%
c1cnn(CC2CCCCN2Cc2cn3ccsc3n2)c1 (stereo not given),-2.05%,10.3%,13.3%,9.67%,0%,9.98%,15.8%,10.1%,18.1%,-1.18%
